# In article PMC8384837, “Expanding the binding specificity for RNA recognition by a PUF domain”:
# What was measured:
# Test in all cases: yeast three-hybrid, YBZ-1, SC-Leu-His + 0.5 mM 3-AT, 4 days
# Details in all cases: tags: N-Gal4 AD-HA kept; label: inside an RPR1-promoter hybrid RNA with tandem MS2 sites; ssRNA
# PUM1 PUF domain R4-ACG = PUM1 PUF domain R4-ACG (Homo sapiens, UniProt Q14671 828-1176, N971A;H972C;Q975G)
# Method in brief: (§1)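 Pumilio-1 PUF domain libraries, randomized at the three base-contacting residues of each repeat, were co-expressed with matching RNA elements from a centromeric plasmid in strain YBZ-1, which carries a LexA–MS2 coat fusion and a HIS3 reporter. Transformants grew for four days on SC-Leu (input) or on SC-Leu-His + 0.5 mM 3-AT (selection), and the repeat regions were PCR-amplified and Illumina-sequenced. The interaction score is the log change in variant frequency from input to selection. That logarithm is base 2, with a pseudocount of 1 where a variant was absent.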
# PUM1 PUF domain R4-PFN = PUM1 PUF domain R4-PFN (Homo sapiens, UniProt Q14671 828-1176, N971P;H972F;Q975N)
# Method in brief: as §1
# PUM1 PUF domain R4-GRA = PUM1 PUF domain R4-GRA (Homo sapiens, UniProt Q14671 828-1176, N971G;H972R;Q975A)
# Method in brief: as §1
# PUM1 PUF domain R5-GGR = PUM1 PUF domain R5-GGR (Homo sapiens, UniProt Q14671 828-1176, C1007G;R1008G;Q1011R)
# Method in brief: as §1
# PUM1 PUF domain R5-RHF = PUM1 PUF domain R5-RHF (Homo sapiens, UniProt Q14671 828-1176, C1007R;R1008H;Q1011F)
# Method in brief: as §1
# PUM1 PUF domain R1-KGS = PUM1 PUF domain R1-KGS (Homo sapiens, UniProt Q14671 828-1176, S863K;R864G;Q867S)
# Method in brief: as §1
# PUM1 PUF domain R8-RFT = PUM1 PUF domain R8-RFT (Homo sapiens, UniProt Q14671 828-1176, N1122R;Y1123F;Q1126T)
# Method in brief: as §1
# PUM1 PUF domain R8-HWG = PUM1 PUF domain R8-HWG (Homo sapiens, UniProt Q14671 828-1176, N1122H;Y1123W;Q1126G)
# Method in brief: as §1
# PUM1 PUF domain R2-RVE = PUM1 PUF domain R2-RVE (Homo sapiens, UniProt Q14671 828-1176, N899R;Y900V;Q903E)
# Method in brief: as §1
# PUM1 PUF domain R8-YHR = PUM1 PUF domain R8-YHR (Homo sapiens, UniProt Q14671 828-1176, N1122Y;Y1123H;Q1126R)
# Method in brief: as §1
# Chain of PUM1 PUF domain R4-ACG (Q14671 828-1176 N971A/H972C/Q975G): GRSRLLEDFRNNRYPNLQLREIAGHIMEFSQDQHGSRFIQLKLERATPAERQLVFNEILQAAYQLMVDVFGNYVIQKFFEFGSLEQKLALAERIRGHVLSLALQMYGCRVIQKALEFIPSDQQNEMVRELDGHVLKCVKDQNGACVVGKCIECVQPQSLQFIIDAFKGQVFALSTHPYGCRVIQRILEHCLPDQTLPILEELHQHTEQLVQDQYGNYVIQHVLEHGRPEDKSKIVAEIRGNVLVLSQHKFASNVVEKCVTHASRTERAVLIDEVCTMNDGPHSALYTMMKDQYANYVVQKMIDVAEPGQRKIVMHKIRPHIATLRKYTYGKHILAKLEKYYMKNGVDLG
# Chain of PUM1 PUF domain R4-GRA (Q14671 828-1176 N971G/H972R/Q975A): as the sequence (Q14671 828-1176 N971A/H972C/Q975G) above, with A144G, C145R, G148A counted along it
# Chain of PUM1 PUF domain R5-RHF (Q14671 828-1176 C1007R/R1008H/Q1011F): as the sequence (Q14671 828-1176 N971A/H972C/Q975G) above, with A144N, C145H, G148Q, C180R, R181H, Q184F counted along it
# Chain of PUM1 PUF domain R8-HWG (Q14671 828-1176 N1122H/Y1123W/Q1126G): as the sequence (Q14671 828-1176 N971A/H972C/Q975G) above, with A144N, C145H, G148Q, N295H, Y296W, Q299G counted along it
# Chain of PUM1 PUF domain R8-RFT (Q14671 828-1176 N1122R/Y1123F/Q1126T): as the sequence (Q14671 828-1176 N971A/H972C/Q975G) above, with A144N, C145H, G148Q, N295R, Y296F, Q299T counted along it
# Chain of PUM1 PUF domain R5-GGR (Q14671 828-1176 C1007G/R1008G/Q1011R): as the sequence (Q14671 828-1176 N971A/H972C/Q975G) above, with A144N, C145H, G148Q, C180G, R181G, Q184R counted along it
# Chain of PUM1 PUF domain R1-KGS (Q14671 828-1176 S863K/R864G/Q867S): as the sequence (Q14671 828-1176 N971A/H972C/Q975G) above, with S36K, R37G, Q40S, A144N, C145H, G148Q counted along it
# Chain of PUM1 PUF domain R4-PFN (Q14671 828-1176 N971P/H972F/Q975N): as the sequence (Q14671 828-1176 N971A/H972C/Q975G) above, with A144P, C145F, G148N counted along it
# Chain of PUM1 PUF domain R8-YHR (Q14671 828-1176 N1122Y/Y1123H/Q1126R): as the sequence (Q14671 828-1176 N971A/H972C/Q975G) above, with A144N, C145H, G148Q, N295Y, Y296H, Q299R counted along it
# Chain of PUM1 PUF domain R2-RVE (Q14671 828-1176 N899R/Y900V/Q903E): as the sequence (Q14671 828-1176 N971A/H972C/Q975G) above, with N72R, Y73V, Q76E, A144N, C145H, G148Q counted along it
sequence,measurement,setting,value
GGCUAGAACUAGUGGAUCCCCCGGCGCCCGGCGGCUCGAGCCCGGGUAAGUGUAUAUAGUCUGCAUGCCGCCGGGCGCCAUGCCUGCAGGUCGACUCUAGAAAACAUG,binding signal,PUM1 PUF domain R4-ACG,0.66 log2 enrichment (interaction score)
same,binding signal,PUM1 PUF domain R4-PFN,6.39 log2 enrichment (interaction score)
same,binding signal,PUM1 PUF domain R4-GRA,2.46 log2 enrichment (interaction score)
GGCUAGAACUAGUGGAUCCCCCGGCGCCCGGCGGCUCGAGCCCGGGUAAGUGUUAAUAGUCUGCAUGCCGCCGGGCGCCAUGCCUGCAGGUCGACUCUAGAAAACAUG,binding signal,PUM1 PUF domain R5-GGR,1.88 log2 enrichment (interaction score)
same,binding signal,PUM1 PUF domain R5-RHF,3.71 log2 enrichment (interaction score)
GGCUAGAACUAGUGGAUCCCCCGGCGCCCGGCGGCUCGAGCCCGGGUAAGUGUAAAUUGUCUGCAUGCCGCCGGGCGCCAUGCCUGCAGGUCGACUCUAGAAAACAUG,binding signal,PUM1 PUF domain R1-KGS,4.48 log2 enrichment (interaction score)
GGCUAGAACUAGUGGAUCCCCCGGCGCCCGGCGGCUCGAGCCCGGGUAAGUGUACAUAGUCUGCAUGCCGCCGGGCGCCAUGCCUGCAGGUCGACUCUAGAAAACAUG,binding signal,PUM1 PUF domain R4-ACG,1.1 log2 enrichment (interaction score)
same,binding signal,PUM1 PUF domain R4-GRA,1.92 log2 enrichment (interaction score)
GGCUAGAACUAGUGGAUCCCCCGGCGCCCGGCGGCUCGAGCCCGGGUAAGUGUAAAUAGUCUGCAUGCCGCCGGGCGCCAUGCCUGCAGGUCGACUCUAGAAAACAUG,binding signal,PUM1 PUF domain R4-ACG,3.13 log2 enrichment (interaction score)
same,binding signal,PUM1 PUF domain R8-RFT,4.66 log2 enrichment (interaction score)
same,binding signal,PUM1 PUF domain R8-HWG,4.47 log2 enrichment (interaction score)
same,binding signal,PUM1 PUF domain R4-GRA,4.39 log2 enrichment (interaction score)
GGCUAGAACUAGUGGAUCCCCCGGCGCCCGGCGGCUCGAGCCCGGGUAAGUGUAAAGAGUCUGCAUGCCGCCGGGCGCCAUGCCUGCAGGUCGACUCUAGAAAACAUG,binding signal,PUM1 PUF domain R2-RVE,2.9 log2 enrichment (interaction score)
GGCUAGAACUAGUGGAUCCCCCGGCGCCCGGCGGCUCGAGCCCGGGUAAGUGUCAAUAGUCUGCAUGCCGCCGGGCGCCAUGCCUGCAGGUCGACUCUAGAAAACAUG,binding signal,PUM1 PUF domain R5-GGR,4.92 log2 enrichment (interaction score)
same,binding signal,PUM1 PUF domain R5-RHF,2.99 log2 enrichment (interaction score)
GGCUAGAACUAGUGGAUCCCCCGGCGCCCGGCGGCUCGAGCCCGGGUAAGUGUAAAUCGUCUGCAUGCCGCCGGGCGCCAUGCCUGCAGGUCGACUCUAGAAAACAUG,binding signal,PUM1 PUF domain R1-KGS,5.23 log2 enrichment (interaction score)
GGCUAGAACUAGUGGAUCCCCCGGCGCCCGGCGGCUCGAGCCCGGGUAAGCGUAAAUAGUCUGCAUGCCGCCGGGCGCCAUGCCUGCAGGUCGACUCUAGAAAACAUG,binding signal,PUM1 PUF domain R8-RFT,5.64 log2 enrichment (interaction score)
same,binding signal,PUM1 PUF domain R8-HWG,4.11 log2 enrichment (interaction score)
same,binding signal,PUM1 PUF domain R8-YHR,3.34 log2 enrichment (interaction score)
